# Inconclusive results are not listed. Active and inactive are the calls of the source. Calls come from the whole dose curve; tested in HEK293 reporter line.
# Experiment: qHTS for Inhibitors of the Functional Ribonucleoprotein Complex (vRNP) of Lassa (LASV) Arenavirus: LASV Primary Screen - GLuc reporter signal (AID 1347082); note: nearly all actives have a fitted effect of over 60% in size
# Conditions: LASV minigenome vRNP, Gaussia luciferase reporter; series mostly up to 57.5 µM; activity change, negative = inhibition: at the top concentration
# % is set by controls: 0 for no effect and ±100 for the full control effect.
SMILES,"activity change, negative = inhibition",Potency
CC(=O)OCC(=O)[C@@]1(OC(C)=O)[C@@H](C)C[C@H]2[C@@H]3C[C@H](F)C4=CC(=O)C=C[C@]4(C)[C@@]3(F)[C@@H](O)C[C@@]21C,5.5% (inactive),
CC(C)(C)C(=O)Oc1ccc(S(=O)(=O)Nc2ccccc2C(=O)NCC(=O)O)cc1,,inactive
CC(C)(C(=O)c1cccnc1)c1cccnc1,0.576% (inactive),
C[N+]1(C)[C@@H]2CC(OC(=O)[C@H](CO)c3ccccc3)C[C@H]1[C@@H]1O[C@@H]12 (some centres undefined),-4.21% (inactive),
NS(=O)(=O)c1cc(Cl)c(Cl)c(S(N)(=O)=O)c1,3.83% (inactive),
CCC(C(=O)NC(=O)NC(C)=O)c1ccccc1 (centres undefined),0.881% (inactive),
NNC(=O)c1ccncc1,,inactive
O=C(O)COc1nn(Cc2ccccc2)c2ccccc12,0.871% (inactive),
O=C(O)Cc1cccc2ccccc12,,inactive
O=C(O)Cc1ccc(-c2ccccc2)cc1,-0.84% (inactive),
CCS(=O)(=O)CCn1c([N+](=O)[O-])cnc1C,-0.16% (inactive),
CN/C(=C\[N+](=O)[O-])NCCSCc1csc(CN(C)C)n1,10.4% (inactive),
Cc1c(NC(=O)c2cccnc2)c(=O)n(-c2ccccc2)n1C,6.34% (inactive),
CN1CCN(c2c(F)cc3c(=O)c(C(=O)O)cn4c3c2SCC4)CC1,3.73% (inactive),
CC(=O)[C@H]1CC[C@H]2[C@@H]3C=CC4=CC(=O)CC[C@@]4(C)[C@@H]3CC[C@]12C,-25.3% (inactive),
OC[C@H]1O[C@@H](n2cnc3c2NC=NC[C@H]3O)C[C@@H]1O,-1.01% (inactive),
Nc1ccn([C@@H]2O[C@H](CO)[C@@H](O)C2O)c(=O)n1 (some centres undefined),,inactive
COc1ccc(S(=O)(=O)Nc2nnc(CC(C)C)s2)cc1,-0.826% (inactive),
C=CCc1ccc(O)c(OC)c1,2.26% (inactive),
CCOc1cc(OCC)c(C(=O)CCC(=O)O)cc1OCC,-5.47% (inactive),

SMILES,"activity change, negative = inhibition",Potency
CC(C)(C)NCC(O)COc1cccc2c1C[C@H](O)[C@H](O)C2 (some centres undefined),12.2% (inactive),
O=c1[nH]c(=O)n([C@H]2C[C@H](O)[C@@H](CO)O2)cc1Br,,inactive
O=C(CCOCCOCCOCCOCCC(=O)Nc1c(I)cc(I)c(C(=O)O)c1I)Nc1c(I)cc(I)c(C(=O)O)c1I,-6.14% (inactive),
Cc1nc2c([nH]1)c(=O)n(C)c(=O)n2Cc1ccco1,,inactive
Cc1[nH]cnc1-c1ccc(Cl)cc1,2.7% (inactive),
O=C(N[C@H](CO)[C@H](O)c1ccc([N+](=O)[O-])cc1)C(Cl)Cl,,inactive
Cc1onc(-c2ccccc2)c1C(=O)N[C@@H]1C(=O)N2[C@@H](C(=O)O)C(C)(C)S[C@@H]12,7.97% (inactive),
NC[C@H]1O[C@H](O[C@H]2[C@H](O[C@@H]3O[C@H](CO)[C@@H](O)[C@H]3O)C(O)[C@H](N)C[C@@H]2N)[C@H](N)[C@@H](O)[C@@H]1O (some centres undefined),-1.42% [at 11.5 µM] (inactive),
COC(=O)c1cc(Cl)ccc1NS(=O)(=O)C(F)(F)F,-6.31% (inactive),
CC(C)Cn1cnc2c(N)nc3ccccc3c21,,inactive
COC(=O)c1ccc(NC(C)=O)cc1OC,-17% (inactive),
O=C(CO)[C@@H](O)[C@H](O)[C@@H](O)CO,-7.76% (inactive),
Cc1ncc(CO)c(C=O)c1O,-8.84% (inactive),
COc1ccc(C(=O)c2ccccc2)c(O)c1,-5.74% (inactive),
COCCOC(=O)C1=C(C)NC(C)=C(C(=O)OC(C)C)C1c1cccc([N+](=O)[O-])c1 (centres undefined),,inactive
COc1ccc2c(c1)c(CC(=O)OC/C=C(\C)CC/C=C(\C)CCC=C(C)C)c(C)n2C(=O)c1ccc(Cl)cc1,-3.76% (inactive),
CCOC(=O)[C@H](CCc1ccccc1)N[C@@H](C)C(=O)N1CCC[C@H]1C(=O)O,0.313% (inactive),
COc1cc(C=O)ccc1O,-7.19% (inactive),
CCN1CCN(C(=O)N[C@@H](C(=O)N[C@@H]2C(=O)N3[C@@H]2SC(C)(C)[C@H]3C(=O)O)c2ccccc2)C(=O)C1=O,0.565% (inactive),

# — PubChem BioAssay (NCATS)
